The full list was thinned out, with hits kept by preference.
RECQ1 helicase – RECQ1 (human) helicase inhibition | AID 2549 | Potency, µM (doses to about 57.3 µM), for the others: at the highest dose activity, negative = inhibition, actives largely listed as inhibitors | hit rate 0.54% among 240,000 | P46063 | RECQ1 DNA unwinding, red fluorescence kinetic read;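 note: plate controls were vehicle for no effect and no enzyme for full effect; nearly all actives have a fitted effect of over 30% in size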
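50 nM RECQ1T1 preincubated 15 min with compound in Tris pH 8.0 buffer with MgCl2, DTT, Tween-20 and 2.5 ug/ml poly(dI-dC); started with 200 nM TAMRA/BHQ-2 forked duplex and 2 mM ATP. Unwinding read as fluorescence (525/598 nm), two reads 2 h apart.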
JMJD2E inh – inhibitors of human JMJD2E histone demethylase | JMJD2E catalytic domain, FDH-coupled NADH fluorescence (FDH is formaldehyde dehydrogenase) | Potency, µM (top dose mostly 57.1 µM), for inactives: top-dose activity change, negative = inhibition, most hits filed as inhibitors | hit rate 1.6% among 230,000; active = well fitted inhibition curve with a large enough effect, not every such curve was filed as active; inconclusive = small, poorly fitted or top-dose-only effect, or another doubt; inactive = no such curve, though single readings can be large or run the other way;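 note: 0% = wells with enzyme and -100% = buffer wells without enzyme; nearly all actives have a fitted effect of over 50% in size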
Target sequence (B2RXH2 1-337 limits assumed): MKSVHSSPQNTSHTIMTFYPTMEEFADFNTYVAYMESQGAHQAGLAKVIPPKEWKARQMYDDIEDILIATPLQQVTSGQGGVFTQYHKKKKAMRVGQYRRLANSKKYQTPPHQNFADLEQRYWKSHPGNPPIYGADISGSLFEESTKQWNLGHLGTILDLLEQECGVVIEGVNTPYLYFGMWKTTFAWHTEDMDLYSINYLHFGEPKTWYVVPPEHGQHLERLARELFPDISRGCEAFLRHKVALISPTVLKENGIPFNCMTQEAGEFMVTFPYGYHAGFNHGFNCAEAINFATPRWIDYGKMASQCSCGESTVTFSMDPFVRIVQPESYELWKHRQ
APE1 inh-1 – blocks human APE1 abasic DNA cleavage. AID 2517. hit rate 0.35% among 350,000. recombinant APE1, TAMRA/BHQ-2 abasic DNA cleavage fluorescence. P27695. Potency, µM (titrated, usually from 65.8 µM), for the others: at the top dose activity change, negative = inhibition, most hits filed as inhibitors;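 note: plate controls were vehicle for no effect and reference inhibitor for full effect; nearly all actives have a fitted effect of over 55% in size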
Target sequence (P27695 whole entry, looked up): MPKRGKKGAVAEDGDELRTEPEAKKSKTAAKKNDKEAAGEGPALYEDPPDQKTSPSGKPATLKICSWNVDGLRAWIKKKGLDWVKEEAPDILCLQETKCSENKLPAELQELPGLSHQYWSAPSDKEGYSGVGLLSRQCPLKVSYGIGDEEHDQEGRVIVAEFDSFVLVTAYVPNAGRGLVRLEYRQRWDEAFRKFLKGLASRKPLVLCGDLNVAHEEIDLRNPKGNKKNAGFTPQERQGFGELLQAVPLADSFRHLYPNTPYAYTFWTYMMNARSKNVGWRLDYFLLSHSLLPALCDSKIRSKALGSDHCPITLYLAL
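APE1 at 0.75 nM preincubated 15 min at room temperature with compound. Reaction then started with 50 nM double-stranded THF-abasic substrate labelled with TAMRA/BHQ-2, and 525/598 nm fluorescence read kinetically. Activity taken as third-minus-first read difference, normalized to DMSO and NSC13755 controls.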
KAT2A inh – GCN5L2 (KAT2A) acetyltransferase inhibition | hit rate 0.21% among 390,000 | Q92830 | AID 504327 | GCN5L2 HAT assay, ThioGlo1 CoA-SH fluorescence | Potency, µM (doses to about 58.9 µM), for inactives: at the highest dose activity change, negative = inhibition, actives largely listed as inhibitors
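qHTS, 1536-well. 20nM enzyme, pH 7.5 HEPES/EDTA/Tween-20 buffer; 15 min compound preinc., RT. Start: 75uM H3(1-25), 70uM AcCoA, 50uM ThioGlo1. Read Ex340/Em540 at t=0 (autofluorescence flag) and t=20 min.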
BLM helicase inh – inhibitors of human Bloom syndrome helicase BLM. P54132. Potency, µM (doses to about 56.1 µM), without a hit: at the top dose activity change, negative = inhibition, most hits filed as inhibitors. hit rate 0.2% among 350,000. recombinant BLM DNA unwinding, fluorescence dequenching. AID 2528;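 note: plate controls were vehicle for no effect and no enzyme for full effect; nearly all actives have a fitted effect of over 35% in size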
TDP1 inh – blocks human tyrosyl-DNA phosphodiesterase 1 | Q9NUW8 | recombinant TDP1, AlphaScreen DNA substrate cleavage | Potency, µM (doses to about 130 µM), for the others: at the top dose activity change, negative = inhibition, actives largely listed as inhibitors | hit rate 0.28% among 350,000 | AID 485290; note: nearly all actives have a fitted effect of over 40% in size
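Compounds were preincubated with Tdp1 (1 nM final) for 15 min at room temperature before substrate (15 nM final) started a 5 min reaction; beads (10 ug/ml final) were then added for 10 min before AlphaScreen detection.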
APE1 dye cs – displaces fluorescent dye from DNA, flagging APE1 artifacts; shares compounds with APE1 inh-1; hit rate 7% among 480; Potency, µM (series often up to 28.5 µM), for the others: top-dose activity change, negative = inhibition, hits mostly inhibitors; DNA fluorescent dye displacement counterscreen, fluorescence; AID 2564;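 note: loss of thiazole orange fluorescence as the dye is displaced from duplex DNA; 0% = ThO with dsDNA and no compound and -100% = ThO without dsDNA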
Endo IV inh – blocks E. coli endonuclease IV DNA cleavage | AID 2565 | shares compounds with APE1 inh-1 | E. coli Endo IV, fluorogenic AP-site DNA cleavage | hit rate 4% among 560 | Potency, µM (titrated, usually from 27.1 µM), for inactives: at the highest dose activity change, negative = inhibition, usual class: inhibitors;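 note: plate controls were uninhibited enzyme wells for no effect and no enzyme buffer wells for full effect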
APE1 inh-2 – confirmation of inhibitors of human APE1 endonuclease; purified APE1, fluorogenic abasic-site DNA cleavage; hit rate 44% among 750; Potency, µM (titrated, usually from 57.1 µM), inactives show top-dose activity change, negative = inhibition, hits mostly inhibitors; shares compounds with APE1 inh-1; note: nearly all actives have a fitted effect of over 30% in size
APE1 FP inh – displaces DNA from human APE1 in FP assay | APE1 binding to TAMRA-labelled double-stranded DNA, fluorescence polarization displacement | shares compounds with APE1 inh-1 | hit rate 7% among 480 | AID 2573 | Potency, µM (highest dose often 28.5 µM), without a hit: top-dose activity, negative = inhibition, actives largely listed as inhibitors
Starred values were filed as active, the others as inactive; i = inactive; ? = inconclusive; nt = not tested or not shown; ! = repeats disagree; [ ] = remark or other dose. Unless noted, calls come from the whole dose curve; as a rule, active = well fitted curve in the direction sought with a large enough effect; inconclusive = small, poorly fitted or top-dose-only effect, or another doubt; inactive = no such curve, though single readings can be large; an effect the other way counts as inactive or inconclusive. Unless noted, % is set by controls: 0 for no effect and ±100 for the full control effect; potency is the fitted concentration of half-maximal effect.

SMILES	RECQ1 helicase	JMJD2E inh	APE1 inh-1	KAT2A inh	BLM helicase inh	TDP1 inh	Endo IV inh	APE1 inh-2	others
O=C(OCC#CCSc1nnc(-c2cccc3ccccc23)o1)c1ccsc1	nt	nt	nt	nt	nt	-6%	nt	nt
CCOC(=O)N1CCC(N2Cc3cccc(C(=O)NCc4ccc5c(c4)OCO5)c3C2=O)CC1	-10%	-6%	?	-10%	-21%	50µM*	nt	?
Cc1ccc(NS(=O)(=O)c2ccc3[nH]c(=O)[nH]c3c2)cc1C	nt	nt	nt	nt	nt	1%	nt	nt
COc1ccc(-n2nc3c(=O)[nH][nH]c3cc2=O)cc1	-26%	-9%	?	-10%	-29%	45µM*	nt	?
O=[N+]([O-])c1cccc(CN2C(COCc3ccccc3)CCC=CS2(=O)=O)c1 (stereo unspecified)	-8%	nt	-4%	nt	-4%	13%	nt	nt
COc1ccc(-c2nn3c(-c4cc(-c5ccccc5)n[nH]4)nnc3s2)cc1OC	nt	nt	nt	nt	nt	0%	nt	nt
COc1cccc2c(SCC(=O)N/N=C/c3ccc(O)c(O)c3)cc(C)nc12	25µM*	16µM*	8.9µM*	-8%	?	?	93%	5µM*	APE1 dye cs=-26%;APE1 FP inh=-7%
COc1ccc(-c2nnc3ccc(SC(C)C)nn23)cc1OC	nt	nt	nt	nt	nt	3%	nt	nt
Cc1ccccc1N=Cc1cccc(O)c1O	?	11µM*	?	-19%	-11%	8%	nt	nt
CN(C)CCN(Cc1ccco1)C(=O)c1cc2c(s1)-c1ccccc1OC2	nt	nt	nt	-15%	4%	6%	nt	nt
Cn1c(SCC(=O)Nc2ccc3nc(SCC(=O)N4CCCC4)sc3c2)nnc1-c1ccccc1	?	-10%	?	-15%	-27%	50µM*	nt	-39%
CC(C)(C)c1ccccc1Nc1nc(C#N)nc(NC2CCCC2)n1	nt	nt	nt	nt	nt	-6%	nt	nt
O=C(O)c1ccc(COc2ccccc2/C=C2/NC(=O)N(c3cccc(Cl)c3)C2=O)cc1	?	?	?	?	20µM*	25µM*	nt	16µM*
CN(CC(=O)NC(=O)NCc1ccco1)Cc1nc2ccccc2c(=O)[nH]1	-30%	-2%	20µM*	-9%	?	50µM*	9%	?	APE1 dye cs=?;APE1 FP inh=?
CC(=O)N1CCC(C(=O)Nc2ccccc2)(N(Cc2ccccc2)C(=O)c2cccnc2)CC1	i	-1%	?	-2%	-2%	3%	-4%	-5%[24.4 µM]	APE1 dye cs=-12%;APE1 FP inh=?
COc1ccc(OCc2cc(C(=O)O)c(C)o2)cc1	13%	2%	25µM*	0%	5%	14µM*	nt	40µM*
COc1ccc(-c2noc(-c3nnn(-c4cc(C)ccc4C)c3N)n2)cc1	nt	nt	nt	-4%	-1%	-3%	nt	nt
O=C(N/N=C/c1ccc2c(c1)OCO2)c1cc2ccccc2o1	-14%	?	?	-11%	-21%	50µM*	nt	40µM*
O=c1cc(CCl)nc2sc3ccccc3n12	-16%	-2%	?	-12%	-11%	50µM*	nt	?
O=c1oc2ccc(Br)cc2cc1-c1nc2c(s1)CCc1ccccc1-2	nt	nt	nt	nt	nt	-6%	nt	nt
COc1ccc(OCCOc2ccc(/C=C3\C(=N)N4N=C(C)SC4=NC3=O)cc2)cc1	nt	nt	9.5µM*	-3%	nt	35µM*	nt	nt
COc1ccc(C2c3ccc(OCc4ccccc4)cc3Oc3ncn(CCN4CCOCC4)c(=N)c32)cc1OC (stereo unspecified)	nt	nt	nt	nt	nt	5%	nt	nt
Cc1ccc(NC(=S)Nc2cccc3cnccc23)cc1	0%	?	-3%	-7%	-10%	5%	nt	nt
CC(=O)c1ccc(NC(=O)CSc2ccsc2[N+](=O)[O-])cc1	?	-7%	?	-19%	-22%	nt	0%	3.5µM*	APE1 dye cs=?;APE1 FP inh=0%
O=C1CSC(=S)N1N1C(=O)c2cccc([N+](=O)[O-])c2C1=O	?	-2%	?	-12%	121%	2.8µM*	nt	?
SMILES	RECQ1 helicase	JMJD2E inh	APE1 inh-1	KAT2A inh	BLM helicase inh	TDP1 inh	Endo IV inh	APE1 inh-2	others
COc1ccc(C(=O)c2cn(Cc3ccc(F)cc3)c3c(F)cc(F)cc3c2=O)cc1	nt	nt	nt	-14%	-3%	6%	nt	nt
Cc1ccccc1-n1c(-c2ccncc2)n[nH]c1=S	0%	-1%	2%	-15%	-1%	nt	nt	nt
Cc1cc(C(=O)N/N=C/c2ccc(O)c([N+](=O)[O-])c2)n[nH]1	-2%	-2%	5%	29%	0%	-4%	nt	nt
Nc1nc2c(c(=O)[nH]1)N(C=O)C(CNc1ccc(C(=O)N[C@@H](CCC(=O)O)C(=O)O)cc1)CN2 (stereo partly specified)	nt	nt	11%[21 µM]	nt	nt	nt	nt	nt
CCOC(=O)c1c(C)oc2c1c(C=NCC1CCCO1)c(O)c1ccccc12 (stereo unspecified)	18%	5%	5%	0%	-2%	-1%	nt	nt
CC1(C)C(=O)Nc2ccccc2N1C(=O)COC(=O)Cc1ccccc1F	nt	nt	-7%	-2%	nt	-16%	nt	nt
Cc1cc(/C=N/Nc2nc(N3CCOCC3)nc(N3CCOCC3)n2)c(C)n1-c1ccccc1	-11%	35µM*	6%	-13%	-7%	7%	nt	nt
Cc1ccc2nc(CSc3nnc(-c4ccco4)o3)cc(=O)n2c1	?	?	22µM*	-17%	?	18µM*	4%	-22%	APE1 dye cs=-7%;APE1 FP inh=-4%
COc1cc2c(cc1OC)C(=O)N(C)CC2	2%	4%	-4%	1%	-9%	12%	nt	nt
